Drawing on the OligoGym collection, this text covers sensor-assay potency score (higher = more potent) for 90 sequences.

Common to all, as to assay: pooled miR-30 sensor sort-seq; sequence = guide strand
Conditions in all cases: shRNA

For assay [1], the target named is CLDN16.
Assay [2] addresses CLCN5.
Assay [3] addresses CIRBP.
In assay [4] the target is CNOT1.
In assay [5] the target is COL20A1.
Assay [6] addresses COL4A2.
Assay [7] addresses COL23A1.
The target in assay [8] is COL4A3BP.
Assay [9] addresses COMMD10.
Assay [10] has as its target COMMD8.
Assay [11] has as its target COMMD1.
Further: reference of the scale not given here.

Regarding TAGAACGTTCCACATACACATC, the sensor-assay potency score (higher = more potent) in assay [1] was -1.34.
Take TTCTCTCAGGTCCAACATCTTT: the sensor-assay potency score (higher = more potent) in assay [1] is -1.61.
TTGATAACCAGAGTCCACTTAC: the sensor-assay potency score (higher = more potent) in assay [2] is -0.327.
Turning to TTTTATTGGTAATCTCTCGGTG, the sensor-assay potency score (higher = more potent) in assay [2] was -0.249.
As for TGTCGTAACTGTCTCTGTAGGA, the sensor-assay potency score (higher = more potent) in assay [3] was found to be 0.291.
AAAAGCATCACTCACACTGTGA: the sensor-assay potency score (higher = more potent) in assay [2] was -0.413.
In the case of TTTGTCTCTCTCTTCAAAGGTG, the sensor-assay potency score (higher = more potent) in [2] is -0.196.
The sequence TCTGCAGTAATCATCAACGCTC had a sensor-assay potency score (higher = more potent) in assay [1] of -0.0383.
TTAAGTCTGTCATCCAATGAGC displayed a sensor-assay potency score (higher = more potent) in [2] of -1.29.
The sequence TGTCTGACGACTTGCCTGCCTG registered a sensor-assay potency score (higher = more potent) in [3] of -1.09.
In [2], TATAGCACCAACAGCCATGCTA registered a sensor-assay potency score (higher = more potent) of -0.0804.
On the same count and under the same terms, in the case of TAGCTGACCTCTTCAAGGCTGA it was -0.234.
Take TACATTTTGGCCGTCTCTGTGC: the sensor-assay potency score (higher = more potent) in assay [1] was -0.539.
Take TAGGTGAAGATCATACTGCTGC: the sensor-assay potency score (higher = more potent) in [4] stood at 0.544.
As for TTCCTTTAGCTCTTCAACCTTT, the sensor-assay potency score (higher = more potent) in assay [4] was -0.326.
On to TAGAGCCTGACCTTGGAGCGGC, for which the sensor-assay potency score (higher = more potent) in assay [5] is -0.375.
With TTGGTTGTGATTGTTCTGGAAT, in [6], the sensor-assay potency score (higher = more potent) was -0.89.
Regarding TTTGTAGTCGTTACACAGGAGG, the sensor-assay potency score (higher = more potent) in assay [6] was -1.03.
Sequence TTGTCCTTGGTCTCCCCGGGGG gave a sensor-assay potency score (higher = more potent) in assay [7] of -1.12.
For TACATCTGCATTCCCCAGCGTC, the sensor-assay potency score (higher = more potent) in assay [6] is -0.779.
On the same count and under the same terms, in the case of TTTACGTCCCTGCAGTCCCGGG it was -1.37.
Turning to TTCGCTAGTCCGTCCAACTTCT, in assay [7], the sensor-assay potency score (higher = more potent) is -0.113.
Regarding TCTATCTCCTTTTAGCCCGGGG, the sensor-assay potency score (higher = more potent) in [6] is -0.278.
Still for that read-out and setting: in the case of TTTAATGTCTTTCATTCCTGGC it was -0.64; in that of TTGCATTCGATGAATGGTGTGG, 0.0414; in that of TATCCGATCCACAAACTCCGCC, -0.539.
As for TAGTCCGTCCAACTTCTCCCGC, the sensor-assay potency score (higher = more potent) in assay [7] is -1.02.
In assay [6], ATCTGTGTCACAATCTATTTGT showed a sensor-assay potency score (higher = more potent) of -0.377.
In assay [6], TAGGACTTGTCGTTCCGGCTGG came in with a sensor-assay potency score (higher = more potent) of 0.103.
In turn, TTTGCCTGCACAGCCCACCTAG yielded a sensor-assay potency score (higher = more potent) in assay [7] of -1.12.
Turning to TACAGGAAGGGCATGGTGCTGA, in assay [6], the sensor-assay potency score (higher = more potent) was -0.213.
In assay [6], TAGGGCTTGATCTCGTCCTCGG showed a sensor-assay potency score (higher = more potent) of -0.228.
With TCATAGTCGATCACCACTGTGT, the sensor-assay potency score (higher = more potent) in [7] amounted to 0.319.
In the case of TGTCACAATCTATTTGTCCTGG, the sensor-assay potency score (higher = more potent) in assay [6] was 0.235.
For TTAAATCTCAGGGACAACGTGG, in assay [6], the sensor-assay potency score (higher = more potent) is -0.373.
The same measure, in the same setting: in the case of TCACATCTGTGTCACAATCTAT it was -0.621.
TGATTGTTCTGGAATCTCCTTT: in assay [6], the sensor-assay potency score (higher = more potent) came out at 0.225.
As to TTGGTGTGAAGGCAACTTGGGG, the sensor-assay potency score (higher = more potent) in assay [5] is -0.796.
Turning to TTGCTGGGAACACTTGCTGGAG, the sensor-assay potency score (higher = more potent) in assay [7] is -1.43.
In assay [5], TTGAAGAGCGTGAAGGTCGGGG returned a sensor-assay potency score (higher = more potent) of 0.169.
Turning to TCTACCTTCATCTCCTTCCTGG, the sensor-assay potency score (higher = more potent) in assay [7] came out at 0.0937.
TTTCTCTCCTTTAATGTCTTTC registered a sensor-assay potency score (higher = more potent) in assay [6] of -0.595.
On to TTGAGGGCATCCAAGATCCTGC, for which the sensor-assay potency score (higher = more potent) in assay [7] is -1.13.
In turn, TTCTCTTCTGTATACCTTCATT came in with a sensor-assay potency score (higher = more potent) in assay [8] of -1.23.
Turning to TCACACACAGAACAGCGGCTGA, in assay [6], the sensor-assay potency score (higher = more potent) is -0.772.
With TAGTAGCAGACATCACCAGGGT, the sensor-assay potency score (higher = more potent) in [6] is 0.056.
On to TAGAGCTAGACCCTCGTGGGGG, for which the sensor-assay potency score (higher = more potent) in assay [7] is -0.316.
TTCTCCTGGAGTACCCTTCGTT had a sensor-assay potency score (higher = more potent) in [6] of -0.712.
In turn, TAGTAGTGGCAGGTGCCGCGGC returned a sensor-assay potency score (higher = more potent) in [6] of -0.784.
Consider TTGCTTTGCCTGCACAGCCCAC, for which the sensor-assay potency score (higher = more potent) in assay [7] was -1.59.
In assay [6], TTTGATAGCTTCGTCGCCTTCT had a sensor-assay potency score (higher = more potent) of 0.156.
Regarding TTGGTCTCCTTTCTGTCCTGGG, in [6], the sensor-assay potency score (higher = more potent) was -0.772.
In turn, TAGTCGATCACCACTGTGTCTC had a sensor-assay potency score (higher = more potent) in assay [7] of -0.624.
As to TTCTCTCCACGCTCGCTCCGAT, in assay [7], the sensor-assay potency score (higher = more potent) was -1.13.
Take TAAATTTATAGTGTCCCCGATG: in assay [6], the sensor-assay potency score (higher = more potent) is -0.984.
With TTGAGCAGAGTGAGCCATCTGA, the sensor-assay potency score (higher = more potent) in assay [9] is -0.146.
As to TTTACATCTAGATGCAGGCTTA, the sensor-assay potency score (higher = more potent) in assay [10] was -0.242.
Sequence TTTTGTCTTGTGGCTCTTCCAG yielded a sensor-assay potency score (higher = more potent) in assay [11] of -0.915.
In turn, TATCTTGTCTGTCAAGAGCAGC had a sensor-assay potency score (higher = more potent) in assay [8] of -1.23.
In [8], TTCTTCTACAACCAACTGCCAA yielded a sensor-assay potency score (higher = more potent) of -0.938.
Sequence TATTGTTTCAAGAACTAGGTGA returned a sensor-assay potency score (higher = more potent) in assay [9] of 0.412.
In turn, TTCTACCTCTGACAGCGTCTTC registered a sensor-assay potency score (higher = more potent) in [11] of -0.88.
TTGTAGGAAAGTCATCTTCATC had a sensor-assay potency score (higher = more potent) in [8] of -1.71.
TGCTTGTATAGTCTCTAGCTTG: the sensor-assay potency score (higher = more potent) in assay [9] was -1.08.
In turn, TAAGGTACACATCTTATCTTGT came in with a sensor-assay potency score (higher = more potent) in assay [9] of 0.795.
In assay [10], AATTATTTTGTGAAGAAGCTGC had a sensor-assay potency score (higher = more potent) of 0.272.
As to TATAATGGCAACAGGTGTGTGT, the sensor-assay potency score (higher = more potent) in assay [11] came to 0.267.
For TAACTTTTCTTTATTGCCGTTG, the sensor-assay potency score (higher = more potent) in assay [8] is -0.347.
TTATTTTTCAAAACTACCCAAC showed a sensor-assay potency score (higher = more potent) in assay [8] of -0.396.
In turn, TTGTCTAAGATGAATGTTCTCT came in with a sensor-assay potency score (higher = more potent) in assay [9] of 0.187.
In assay [10], TTCTTTTACATCTAGATGCAGG showed a sensor-assay potency score (higher = more potent) of -0.776.
As for TTGATTTCATCTTTCCTACTTT, in assay [10], the sensor-assay potency score (higher = more potent) is -0.353.
Take TTCCACAAGAACTTTCTCCAGG: the sensor-assay potency score (higher = more potent) in assay [9] was -0.261.
In [11], TTTGGAAATGACAGCAGCTTGG yielded a sensor-assay potency score (higher = more potent) of -0.686.
TTGTATAGTCTCTAGCTTGTTA: the sensor-assay potency score (higher = more potent) in assay [9] stood at 0.109.
TTCTCCTTCTTCTACAACCAAC had a sensor-assay potency score (higher = more potent) in assay [8] of -1.55.
The sequence TTTCAACAACTCCAACTCCTTC returned a sensor-assay potency score (higher = more potent) in assay [11] of -0.622.
TAGAAATCAAACAACTCCTTGT registered a sensor-assay potency score (higher = more potent) in [9] of 0.836.
In turn, TGATACTTTCTTCTACCTCTGA yielded a sensor-assay potency score (higher = more potent) in [11] of -0.273.
TTGACTGAGACTTGCCATCAAC: in [11], the sensor-assay potency score (higher = more potent) is -1.5.
Regarding TACTTCTCTTCTGTATACCTTC, the sensor-assay potency score (higher = more potent) in [8] was -0.012.
Turning to TTTGTCTTGTGGCTCTTCCAGA, the sensor-assay potency score (higher = more potent) in assay [11] is -0.37.
On to TTGAGCTGAGTGCCTTGACTGA, for which, in assay [11], the sensor-assay potency score (higher = more potent) was -0.799.
For the sequence TTAGCTACATATGTAATCTTGC, the sensor-assay potency score (higher = more potent) in assay [8] was found to be 0.206.
Turning to TTAACAATGATCTCTATTGGTT, the sensor-assay potency score (higher = more potent) in assay [9] was -0.722.
In assay [10], TTTTACATCTAGATGCAGGCTT came in with a sensor-assay potency score (higher = more potent) of 0.949.
Turning to TTGCATAGAATGTTGTCCCTGC, in assay [8], the sensor-assay potency score (higher = more potent) came to 0.716.
Consider TTCTTCTACCTCTGACAGCGTC, for which the sensor-assay potency score (higher = more potent) in assay [11] is -0.845.
For the sequence TTTTTGAAGAATCCGAGTGAGC, in assay [9], the sensor-assay potency score (higher = more potent) was -1.13.
Regarding TATTTTGTGAAGAAGCTGCGGG, the sensor-assay potency score (higher = more potent) in assay [10] worked out at 0.366.
